In all, about 33,000 sequences were measured (“E-score (-0.5 to 0.5)”: median about -0.011, highest 2% from about 0.28 on). The entries come from a sample that favours the highest values as a whole.
Molecular target: T1, Gcr1 (UniProt P07261)
T1 sequence: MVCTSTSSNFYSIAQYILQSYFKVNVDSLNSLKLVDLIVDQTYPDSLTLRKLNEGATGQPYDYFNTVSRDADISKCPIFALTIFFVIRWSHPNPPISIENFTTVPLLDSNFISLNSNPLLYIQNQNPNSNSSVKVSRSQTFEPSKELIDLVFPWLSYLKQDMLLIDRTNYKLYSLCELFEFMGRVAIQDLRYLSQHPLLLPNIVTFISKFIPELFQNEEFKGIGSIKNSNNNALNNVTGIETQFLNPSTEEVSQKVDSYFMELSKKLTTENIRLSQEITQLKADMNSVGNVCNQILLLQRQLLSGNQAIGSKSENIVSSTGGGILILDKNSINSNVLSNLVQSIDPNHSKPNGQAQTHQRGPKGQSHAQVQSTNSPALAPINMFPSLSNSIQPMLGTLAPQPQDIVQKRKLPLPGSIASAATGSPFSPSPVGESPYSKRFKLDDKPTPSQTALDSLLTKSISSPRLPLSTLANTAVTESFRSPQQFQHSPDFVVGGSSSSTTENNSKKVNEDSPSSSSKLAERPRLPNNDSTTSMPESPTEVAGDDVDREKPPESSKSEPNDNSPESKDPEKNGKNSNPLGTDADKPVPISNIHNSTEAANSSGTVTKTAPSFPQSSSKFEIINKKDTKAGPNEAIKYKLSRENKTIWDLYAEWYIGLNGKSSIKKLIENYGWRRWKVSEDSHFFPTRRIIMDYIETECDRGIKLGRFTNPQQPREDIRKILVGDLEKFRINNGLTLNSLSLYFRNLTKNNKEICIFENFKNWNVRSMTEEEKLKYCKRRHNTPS
Assay: PBM E-score (8-mer binding enrichment) (E-score (-0.5 to 0.5)); higher = stronger / more preferred TF binding
Conditions: protein concentration: 100 nM; construct: GST-full length
Procedure: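 Universal 'all 10-mer' protein binding microarrays (Agilent AMADID 015681) probed with GST-tagged S. cerevisiae TFs (full-length or DBD) made by in vitro transcription/translation (PURExpress), about 100-200 nM. Bound TF was detected with fluorescent anti-GST. Each ungapped 8-mer (which stands for itself and its reverse complement) is scored by the PBM enrichment score (E-score), a modified Wilcoxon-Mann-Whitney statistic from -0.5 to +0.5, computed with the Universal PBM Analysis Suite. Scale: above 0.35 generally sequence-specific binding.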

Sequence	PBM E-score
CATTCCTA	-0.0304
AATAGATC	-0.0063
AGGACGCG	0.283
AGCTGCAT	-0.077
AGAAAACC	-0.0435
ATTCCTAC	0.0721
ACGCGTCC	0.292
ATACTGGA	0.373
ACCGTTAA	-0.119
ATGGCGCA	-0.122
AATCTGGA	0.257
CGCAACCG	0.24
GCGGGAGA	-0.277
ATGGACGC	0.262
AAATTGGG	0.295
AGGGGAAC	-0.00862
GCTACCAC	0.323
GGCGGGAA	0.0372
AGGTAGTC	0.072
AAAAGGAA	0.361
CGTGAACG	0.0112
AACGCCTC	-0.0454
GGACGTCA	-0.115
ATTTGGAG	0.0526
GGCGCCCA	0.398

Sequence	PBM E-score
GGATGCCC	0.464
ATTAGACA	0.0379
ATTCCACA	0.247
GGGCGCTA	0.32
CGGCCCTA	-0.253
TCCACTAA	0.418
ACTCTAAT	-0.029
ATGCTGGA	0.0516
CCATCCAA	-0.121
CAATGGGG	0.00495
ACAGAAAA	-0.076
TAGTATGA	0.0561
CGCATCTA	0.204
ATAGCTGC	0.285
ACGTGTTA	-0.0746
ACTTCCAA	0.303
CTCGGCGC	0.159
ATAAGCTG	0.15
GGAACGGA	-0.0468
GAGGCTGC	0.253
AACATTTC	-0.0184
AGATGCCG	0.273
TGGTGGAA	0.124
ATTTGGGA	0.301
CACCATAC	0.0726

Sequence	PBM E-score
GCAGAGAA	-0.0151
ACTCGCCG	-0.00848
ATTAGACC	-0.13
ACGCTGCG	0.086
GTATGCGA	0.291
CCGGTTGC	0.317
CGGTCCAC	-0.225
AGGCAGCG	0.0171
AGAGGGGC	-0.044
CCGTCCAC	0.016
ATTCCAGG	0.097
CCACTTCG	0.0958
CGGATCCC	0.341
CGATCAAG	-0.0812
CCCATAGC	-0.16
AAGGCGGT	0.00689
AACCATCG	-0.148
CATGCGGC	-0.0307
GCGGAAAC	-0.0701
ATGAAGCC	0.145
AACATCCC	-0.109
CTTTTGAA	0.1
CTCTTTAA	-0.101
CGGGATCC	0.371
ATTAGGCG	0.309

Sequence	PBM E-score
CTGTTGGA	0.103
CGACGCAC	-0.0398
AACGAGGG	0.0827
GCCAAAAC	0.128
GATTTCAC	-0.0263
CCAGTTAG	0.0191
ATAGTGGC	0.32
ACTGCCAA	0.0668
CAGATTCG	0.037
ATAATTGC	-0.00448
GAAGCTAA	0.312
ATTTAGGG	0.196
ACGAACCT	-0.0495
AGCGAGCA	-0.108
ACGACGCG	0.0493
CCACTTCC	0.305
GCCACTTA	0.184
CGCTGCCA	0.185
AGCGTCTC	0.22
ACATTTGC	-0.0633
GCAGCCAA	0.395
ATTGGGGC	0.124
GTCGGTTA	-0.058
AATCCAGA	0.259
TAGAAGAA	0.352

Sequence	PBM E-score
ATCGGGTA	-0.136
AGATAACA	-0.0519
AAGGAAGG	-0.0778
CTGGAACA	-0.0357
AGCAAAGG	-0.135
ACAGGCAG	0.252
AATAGAGT	0.0735
CTGTATCC	0.207
CTGGCGCC	0.319
AGACACTA	-0.0252
GCACCCCA	0.241
AGACCTCC	-0.282
ACCTATAG	0.161
CAGGCGCC	0.361
AGCCCCTA	-0.0303
CTGGCACA	-0.0796
CGGATCCA	0.235
AGATTCCT	0.399
ATATCCTC	-0.118
GGATCCAC	0.302
ACGTCCCC	-0.0668
TCGGGGCA	0.161
GTTTTGTA	0.0369
GAGCACAC	-0.271
TAATGGAA	0.28

Sequence	PBM E-score
CCCTCCGG	-0.0226
ATAAGAAC	0.269
AGGAGTCG	-0.069
AATAGGAA	0.352
AAGAACCT	0.2
AGTCTGTA	-0.152
ATTTTGGA	0.282
GCGCGCCA	0.0132
AGGATCCA	0.263
CCGCTCAG	0.0454
AGACCGAA	-0.18
TCCAAAAA	0.253
ATCACTCC	-0.0513
CCTCCTGC	-0.0964
ATTCCTAG	-0.0289
CGGTAGCC	0.296
ATTACAGC	-0.134
TATTCCAA	0.224
AACGTCCC	-0.159
ATAGAGAA	-0.111
ATTCCGGA	0.197
TCGTTTCA	0.077
ACAAGACC	-0.0386
CAGATGCC	0.217
CCATCCAC	-0.0219

Sequence	PBM E-score
AACGCTCC	-0.276
CCGTCTAA	0.0045
AGACGCAT	0.231
CTGGAATA	0.259
ATATGAGG	0.033
CTCAATAC	-0.00463
CGATTCCG	-0.0838
CTCCTGAA	0.085
GCCTACTA	0.00583
GCAGGTAA	0.0517
GCATCCAA	0.366
AGCACCAG	0.156
TTGTGAAA	0.0169
GGATACCA	0.33
CCGCATCA	0.103
ACAGCGGT	-0.219
ACACTGGA	0.264
CTGGATGA	0.0353
CGGCGCCC	0.359
ATGGCTTG	-0.236
AGACGCCT	0.327
GGAAGCGA	0.175

From the supplement of paper PMC3334620
